# Reference: PubChem BioAssay (NCI)
# Values joined by “and” are separate entries in the source; they are usually repeats but may differ in a detail not shown here. Equal entries are not always repeated. The panel holds about 79,000 compounds, 15% with a hit somewhere; the sample as a whole holds those more often. Values without a mark were called inactive. Active and inactive are the calls of the source. Cut-off read from the data, not from the text of the source: active = growth inhibition above about 70%; inactive = the rest.
# Key:
# [1] = NCI Yeast Anticancer Drug Screen. Data for the mlh1 rad18 strain (AID 175); settings: S. cerevisiae mlh1 rad18 strain growth inhibition; at 50.0 µM; hits give high values
# Procedure, shortened: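 Yeast w/ defined DNA-repair lesions; compound exposure; growth vs vehicle controls → % inhibition.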
# [2] = NCI Yeast Anticancer Drug Screen. Data for the mec2-1 strain (AID 157); settings: S. cerevisiae mec2-1 strain, at 50.0 µM, hits give high values
# Procedure, shortened: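 Yeast mec2-1 mutant treated with compound. Readout: growth inhibition vs vehicle controls.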
# [3] = NCI Yeast Anticancer Drug Screen. Data for the cln2 rad14 strain (AID 165);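 note: 0% = growth equal to vehicle treated cultures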; settings: S. cerevisiae cln2 rad14 strain, at 50.0 µM, hits give high values
# Procedure, shortened: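 cln2 rad14 yeast strain; compound exposure; growth inhibition read vs vehicle controls.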
Compound,growth inhibition [1],growth inhibition [2],growth inhibition [3]
[Cl][Sn]([CH2][Sn]([Cl])([c]1ccccc1)[c]1ccccc1)([c]1ccccc1)[c]1ccccc1,82.2% (active),–,–
Cc1ccc(Cl)cc1NCN1C(=O)c2ccccc2C1=O,11.1%,-2.4%,–
N#CCS(=O)(=O)c1cccc[n+]1[O-],-37.5%,–,–
O=C(O)C(O)C(O)C(OC1OC(CO)C(O)C(O)C1O)C(O)CO.O=C(O)C(O)C(O)C(OC1OC(CO)C(O)C(O)C1O)C(O)CO.[NH-]C1CCCCC1[NH-].[Pt+2] (stereo unspecified),-63.5%,–,–
CCN(CC#N)c1ccc(Nc2cc(Cl)ccc2Cl)cc1,0.3%,-22.1%,–
CC(=O)NC(C(=O)O)C(C)C.CC(=O)NC(C(=O)O)C(C)C.[NH-]C1CCCCC1[NH-].[Pt+2] (stereo unspecified),7.05% and 50%,–,–
OCCOCCOCCOCCO,–,–,-48.1%
CC(=O)NS(=O)(=O)c1ccc2sc(C)nc2c1,-27.7%,–,–
COC(CN(C)CC(OC)OC)OC,-11.8%,-20.9%,–
O=C1CCCCCC2=NC12 (stereo unspecified),-25.6%,–,–
CC(=O)C1=CCC2C3CC(C)=C4CC(O)CCC4(C)C3CCC12C (stereo unspecified),-2.95%,-1.15%,–
Nc1ccccc1SC1CC(=O)N(c2ccccc2Cl)C1=O (stereo unspecified),-6.5%,-33.1%,–
CCCCCCCCOC(=O)C(=O)C(C#N)c1ccccc1 (stereo unspecified),10.2%,6.3%,–
c1ccc(-c2nc3ccc4ccccc4c3nc2-c2ccccc2)cc1,1.85%,-35.2%,–
